Consider ten molecules from PubChem BioAssay (NCI).

This is part of a sample that, as a whole, favours compounds with a hit. Of some 79,000 tested, about 15% had one in any assay. A number with no mark means an inactive call. The source made the active and inactive calls. Rule as the data show it: active = growth inhibition above about 70%; inactive = the rest.

The nature of assay [1]: NCI Yeast Anticancer Drug Screen. Data for the rad50 strain (AID 155).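 Also: 0% = growth of vehicle-only cultures of the same strain.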 The note with it: S. cerevisiae rad50 strain growth inhibition, stronger effect = higher value. The procedure, abridged: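 Relative growth inhibition (compound vs vehicle) was measured in yeast with a defined repair-gene alteration.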
Assay [2] is described as follows: NCI Yeast Anticancer Drug Screen. Data for the mec2-1 strain (AID 157). The settings on record: S. cerevisiae mec2-1 strain, stronger effect = higher value. The procedure, abridged:
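Yeast mec2-1 mutant treated with compound. Readout: growth inhibition vs vehicle controls.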

Assay [3] can be described thus: NCI Yeast Anticancer Drug Screen. Data for the sgs1 mgt1 strain (AID 161).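 Also: 0% = growth of cultures given vehicle only.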 The note with it: S. cerevisiae sgs1 mgt1 strain, stronger effect = higher value. The procedure, abridged:
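Genetically altered yeast, compound exposure, growth inhibition relative to vehicle.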

A short description of assay [4]: NCI Yeast Anticancer Drug Screen. Data for the cln2 rad14 strain (AID 165).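 Also: 0% = growth equal to vehicle treated cultures.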 The settings on record: S. cerevisiae cln2 rad14 strain, stronger effect = higher value. The procedure, abridged:
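cln2 rad14 yeast strain; compound exposure; growth inhibition read vs vehicle controls.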

Assay [5] can be described thus: NCI Yeast Anticancer Drug Screen. Data for the bub3 strain (AID 167). The note with it: S. cerevisiae bub3 mutant strain, stronger effect = higher value. The method, boiled down:
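Screening used yeast with an engineered genetic alteration affecting cell cycle control. Compound-exposed cultures were compared with vehicle cultures, and reduced growth was taken as inhibition.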

A short description of assay [6]: NCI Yeast Anticancer Drug Screen. Data for the mlh1 rad18 strain (AID 175). The settings on record: S. cerevisiae mlh1 rad18 strain growth inhibition, stronger effect = higher value. The method, boiled down:
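Yeast w/ defined DNA-repair lesions; compound exposure; growth vs vehicle controls → % inhibition.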

The mark [7] stands for this setting: at 5.0 µM (retest, dose inferred, filed as 0.5).
Where [8] appears, read: at 50.0 µM (retest, dose inferred, filed as 5.0).

As for `CCCC(=O)Oc1ccc([N+](=O)[O-])cc1`, the growth inhibition in assay [1] (setting [7]) is 4%; in assay [1] (setting [8]) it was 23%; in assay [1] (at 50.0 µM) it was 28.4%; in assay [2] (setting [7]), 2%; in assay [2] (setting [8]), 13%; in assay [2] (at 50.0 µM), 29%. The growth inhibition in assay [3] (setting [7]) is -1%; in assay [3] (setting [8]) it was 8%; in assay [3] (at 50.0 µM) it was 11.1%; in assay [4] (setting [7]) it was 2%; in assay [4] (setting [8]) it was 6%; in assay [4] (at 50.0 µM), 34.9%. Further, the growth inhibition in assay [5] (setting [7]) is 4%; in assay [5] (setting [8]), 12%; in assay [5] (at 50.0 µM), 4.5%; in assay [6] (setting [7]), 4%; in assay [6] (setting [8]), 13%; in assay [6] (at 50.0 µM), 13.1%.
Regarding `O=C(CC1(O)C(=O)Nc2c(Cl)cc(Cl)cc21)c1ccc(Br)cc1Br` (stereo not given), the growth inhibition is 55% in assay [1] (setting [7]); 98% (active) in assay [1] (setting [8]); 92.3% (active) in assay [1] (at 50.0 µM); 96% (active) in assay [2] (setting [7]); 99% (active) in assay [2] (setting [8]); 90.8% (active) in assay [2] (at 50.0 µM). Besides, the growth inhibition was 97% (active) in assay [3] (setting [7]); 92% (active) in assay [3] (setting [8]); 91.3% (active) in assay [3] (at 50.0 µM); 94% (active) in assay [4] (setting [7]); 93% (active) in assay [4] (setting [8]); 90.7% (active) in assay [4] (at 50.0 µM). For the same molecule, the growth inhibition in assay [5] (setting [7]) was 97% (active); in assay [5] (setting [8]), 93% (active); in assay [5] (at 50.0 µM) it was 93.8% (active); in assay [6] (setting [7]), 58%; in assay [6] (setting [8]), 98% (active); in assay [6] (at 50.0 µM), 92.2% (active).
Regarding `OCCOc1ccc2ccccc2c1-c1c(OCCOc2ccc3ccccc3c2-c2c(OCCO)ccc3ccccc23)ccc2ccccc12`, the growth inhibition in assay [1] (setting [7]) was 0%; in assay [1] (setting [8]), 22%; in assay [1] (at 50.0 µM), 36.1%; in assay [2] (setting [7]), -3%; in assay [2] (setting [8]), 13%; in assay [2] (at 50.0 µM), 21.5%. Moreover, the growth inhibition in assay [3] (setting [7]) was 1%; in assay [3] (setting [8]) it was 29%; in assay [3] (at 50.0 µM), 36.9%; in assay [4] (setting [7]), 6%; in assay [4] (setting [8]), 33%; in assay [4] (at 50.0 µM), 11.7%. The growth inhibition in assay [5] (setting [7]) is -2%; in assay [5] (setting [8]) it was 14%; in assay [5] (at 50.0 µM), 24.6%; in assay [6] (setting [7]), 3%; in assay [6] (setting [8]), 27%; in assay [6] (at 50.0 µM), 26.4%.
On to `BrC1=CC(Br)=C2N=C(C(Br)(Br)Br)N=C3N=C(C(Br)(Br)Br)N=C1N32`, for which the growth inhibition in assay [1] (setting [7]) is 27%; in assay [1] (setting [8]) it was 97% (active); in assay [1] (at 50.0 µM), 99% (active); in assay [2] (setting [7]) it was 15%; in assay [2] (setting [8]), 98% (active); in assay [2] (at 50.0 µM) it was 99.5% (active). In addition, the growth inhibition was 20% in assay [3] (setting [7]); 99% (active) in assay [3] (setting [8]); 99.8% (active) in assay [3] (at 50.0 µM); 5% in assay [4] (setting [7]); 97% (active) in assay [4] (setting [8]); 98.2% (active) in assay [4] (at 50.0 µM). The growth inhibition in assay [5] (setting [7]) is 0%; in assay [5] (setting [8]), 97% (active); in assay [5] (at 50.0 µM), 99.2% (active); in assay [6] (setting [7]), 30%; in assay [6] (setting [8]) it was 97% (active); in assay [6] (at 50.0 µM), 99% (active).
Regarding `Cc1ccc(N2C(=O)C(Cl)=C(Cl)C2=O)cc1`, the growth inhibition was 11% in assay [1] (setting [7]); 99% (active) in assay [1] (setting [8]); 99.3% (active) in assay [1] (at 50.0 µM); 12% in assay [2] (setting [7]); 100% (active) in assay [2] (setting [8]); 99.4% (active) in assay [2] (at 50.0 µM). Further, the growth inhibition in assay [3] (setting [7]) is 20%; in assay [3] (setting [8]), 100% (active); in assay [3] (at 50.0 µM), 99.5% (active); in assay [4] (setting [7]) it was 8%; in assay [4] (setting [8]), 99% (active); in assay [4] (at 50.0 µM) it was 98.8% (active). For the same molecule, the growth inhibition was 16% in assay [5] (setting [7]); 99% (active) in assay [5] (setting [8]); 99.3% (active) in assay [5] (at 50.0 µM); 14% in assay [6] (setting [7]); 100% (active) in assay [6] (setting [8]); 97.5% (active) in assay [6] (at 50.0 µM).
As for `CC(=O)OCC1OC(Sc2ccc3ccccc3c2)C(OC(C)=O)C(OC(C)=O)C1OC(C)=O` (stereo not given), the growth inhibition in assay [1] (setting [7]) is 2%; in assay [1] (setting [8]) it was -7%; in assay [1] (at 50.0 µM), 23.9%; in assay [2] (setting [7]), 3%; in assay [2] (setting [8]) it was 2%; in assay [2] (at 50.0 µM) it was 12.8%. Besides, the growth inhibition was 2% in assay [3] (setting [7]); 1% in assay [3] (setting [8]); 2.7% in assay [3] (at 50.0 µM); 1% in assay [4] (setting [7]); -15% in assay [4] (setting [8]); 52.4% in assay [4] (at 50.0 µM). For the same molecule, the growth inhibition is 4% in assay [5] (setting [7]); 7% in assay [5] (setting [8]); 70.2% (active) in assay [5] (at 50.0 µM); 0% in assay [6] (setting [7]); -2% in assay [6] (setting [8]); 22% in assay [6] (at 50.0 µM).
On to `CCCCCCCCCCCCCCCCNC(C)c1ccccc1` (stereo not given), for which the growth inhibition in assay [1] (setting [7]) was 0%; in assay [1] (setting [8]), -3%; in assay [1] (at 50.0 µM) it was 98.1% (active); in assay [2] (setting [7]) it was -1%; in assay [2] (setting [8]), 9%; in assay [2] (at 50.0 µM), 98.7% (active). The growth inhibition in assay [3] (setting [7]) was 6%; in assay [3] (setting [8]), 4%; in assay [3] (at 50.0 µM) it was 99% (active); in assay [4] (setting [7]), -9%; in assay [4] (setting [8]) it was -4%; in assay [4] (at 50.0 µM) it was 97.5% (active). Further, the growth inhibition is -6% in assay [5] (setting [7]); -6% in assay [5] (setting [8]); 99% (active) in assay [5] (at 50.0 µM); -2% in assay [6] (setting [7]); 9% in assay [6] (setting [8]); 98.3% (active) in assay [6] (at 50.0 µM).
As for `C1=C(c2ccccc2)CCc2c1ccc1ccccc21`, the growth inhibition in assay [1] (setting [7]) is 5%; in assay [1] (setting [8]), -8%; in assay [1] (at 50.0 µM) it was -3.45%; in assay [2] (setting [7]) it was -6%; in assay [2] (setting [8]), 3%; in assay [2] (at 50.0 µM) it was -10.8%. In addition, the growth inhibition in assay [3] (setting [7]) is 1%; in assay [3] (setting [8]), 16%; in assay [3] (at 50.0 µM), 0%; in assay [4] (setting [7]) it was -9%; in assay [4] (setting [8]), -10%; in assay [4] (at 50.0 µM), 4.35%. Further, the growth inhibition in assay [5] (setting [7]) is 7%; in assay [5] (setting [8]), 10%; in assay [5] (at 50.0 µM) it was 16%; in assay [6] (setting [7]), -1%; in assay [6] (setting [8]), 21%; in assay [6] (at 50.0 µM) it was 5.7%.
`COc1ccc(CCN2CC(=O)N3CSCC3C2=O)cc1OC` (stereo not given): the growth inhibition in assay [1] (setting [7]) is 6%; in assay [1] (setting [8]), 24%; in assay [1] (at 50.0 µM), 66.7%; in assay [2] (setting [7]), 5%; in assay [2] (setting [8]), 16%; in assay [2] (at 50.0 µM), 7.05%. The growth inhibition was 9% in assay [3] (setting [7]); 27% in assay [3] (setting [8]); 34.8% in assay [3] (at 50.0 µM); 4% in assay [4] (setting [7]); 27% in assay [4] (setting [8]); 25.4% in assay [4] (at 50.0 µM). Moreover, the growth inhibition is 3% in assay [5] (setting [7]); 28% in assay [5] (setting [8]); 21.8% in assay [5] (at 50.0 µM); -1% in assay [6] (setting [7]); 14% in assay [6] (setting [8]); 37.2% in assay [6] (at 50.0 µM).
Regarding `Oc1c(Cl)cc(Cl)c(Cc2c(Cl)cc(Cl)c(O)c2Cl)c1Cl`, the growth inhibition is 98% (active) in assay [1] (setting [7]); 97% (active) in assay [1] (setting [8]); 65.8% in assay [1] (at 50.0 µM); 98% (active) in assay [2] (setting [7]); 98% (active) in assay [2] (setting [8]); 3.5% in assay [2] (at 50.0 µM). Also, the growth inhibition in assay [3] (setting [7]) was 98% (active); in assay [3] (setting [8]) it was 99% (active); in assay [3] (at 50.0 µM) it was -10.2%; in assay [4] (setting [7]) it was 98% (active); in assay [4] (setting [8]) it was 97% (active); in assay [4] (at 50.0 µM), 19.5%. Also, the growth inhibition in assay [5] (setting [7]) is 97% (active); in assay [5] (setting [8]) it was 97% (active); in assay [5] (at 50.0 µM) it was -3.05%; in assay [6] (setting [7]), 99% (active); in assay [6] (setting [8]), 96% (active); in assay [6] (at 50.0 µM), 46.6%.
